CHO-K1 Ca antag: counter-screen for M1 antagonists: effect in parental CHO-K1 cells. ATP-induced calcium, Fluo-8 fluorescence. inhibition, % at 3 µM. 360,000 tested, 0.6% active;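 active = inhibition above a per-plate cutoff, the plate's mean sample inhibition plus 3 SD, cut at about 24% in these data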;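 note: 0% = DMSO plus EC80 ATP and 100% = DMSO alone without ATP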
M1 antag: antagonists of human M1 muscarinic receptor; P11229; CHO-K1 hM1, Fluo-8 calcium fluorescence, ACh EC80 antagonist; inhibition, % at 3 µM; 360,000 tested, 1.3% active; AID 588852;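 active = percent inhibition above its own plate's cutoff, namely the mean of that plate's compound wells plus 3 SD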;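 note: peak over basal fluorescence ratio during 140 s after agonist addition; 0% = ACh EC80 plus DMSO and 100% = DMSO alone without agonist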
Target sequence (P11229 whole entry, looked up): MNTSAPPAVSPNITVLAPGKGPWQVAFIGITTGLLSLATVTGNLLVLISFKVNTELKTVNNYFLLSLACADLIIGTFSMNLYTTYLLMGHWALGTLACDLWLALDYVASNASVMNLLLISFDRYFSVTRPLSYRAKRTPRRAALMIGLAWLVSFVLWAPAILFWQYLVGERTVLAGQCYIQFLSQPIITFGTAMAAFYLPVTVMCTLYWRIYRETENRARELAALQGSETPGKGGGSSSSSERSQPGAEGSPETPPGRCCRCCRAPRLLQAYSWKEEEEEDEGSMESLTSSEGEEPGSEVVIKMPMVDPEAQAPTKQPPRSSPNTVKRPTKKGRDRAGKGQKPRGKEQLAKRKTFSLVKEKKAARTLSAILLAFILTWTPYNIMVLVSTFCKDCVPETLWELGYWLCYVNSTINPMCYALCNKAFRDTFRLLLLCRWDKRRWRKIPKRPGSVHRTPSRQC
M1 ag parental: nonselective activator or artifact in parental CHO-K1 cells; activation, % at 3 µM; Fluo-8 calcium fluorescence; scaled to maximal ATP response, vehicle zero; 360,000 tested, 0.48% active; in the data active = activation above about 15%;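 note: untransfected CHO-K1 host cells lacking M1 receptor as counterscreen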
CHRM1 PAM: human CHRM1 positive allosteric modulation | P11229 | activation, % at 3 µM | CHO-K1 hM1, Fluo-8 calcium fluorescence, ACh EC20; 0% = ACh EC20, 100% = maximal ACh | 360,000 tested, 0.088% active; in the data active = activation above about 19%, passing the limit was not always enough
M1 PAM parental: M1 PAM counterscreen hit in parental CHO-K1 cells. activation, % at 3 µM. ATP EC20, Fluo-8 calcium fluorescence; 0% at ATP EC20, 100% at ATP max. 360,000 tested, 0.02% active;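 active = activation above the run cutoff, the mean activation of all test compounds plus 3 SD, cut at about 40% in these data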;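 note: peak over basal fluorescence ratio in a 140 s read after ATP addition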
CHRM1 agonist: activates human CHRM1 receptor | P11229 | CHO-K1 hM1, Fluo-8 calcium fluorescence, agonist mode; 0% DMSO, 100% acetylcholine EC100 | activation, % at 3 µM | 360,000 tested, 0.33% active | AID 588814;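 active = activation above the run's mean compound activation plus 3 SD, cut at about 16% in these data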;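 note: peak over basal fluorescence ratio within a 140 s kinetic read after compound addition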
Active calls of the source: *; x = not tested or not shown. The list is not random: actives were taken first. Their share in the collection is about 2.3%.

SMILES	CHO-K1 Ca antag	M1 antag	M1 ag parental	CHRM1 PAM	M1 PAM parental	CHRM1 agonist
CN(C)CC/C=C1/c2ccccc2COc2ccc(CC(=O)O)cc21	6.4	-2.2	0.3	-9.0	-8.8	-8.9
COc1ccc(-c2nc3c(c(SCC(=O)N4CCOCC4)n2)COC(C)(C)C3)cc1	29.9*	1.4	-0.1	5.0	-5.8	-4.0
COc1cccc(CN2CCC2(C)C(=O)Nc2cccc3cccnc23)c1F (centres undefined)	-9.4	-8.3	-0.7	9.5	10.3	-1.0
CCN1CCN(c2ccc(NC(=O)CCc3c(C)nc4c(-c5ccc(F)cc5)c(C)nn4c3C)cc2)CC1	-8.5	33.5*	1.5	-25.6	26.1	-9.1
Cc1cccnc1CN1CCN(Cc2nc(C(c3ccccc3)c3ccccc3)no2)CC1	-2.0	71.1*	0.9	-26.3	5.4	-8.2
CC1CCC(C(C)C)C(NC(=O)c2ccncc2)C1 (centres undefined)	21.8	6.2	-0.3	-1.8	-6.2	-3.7
Cc1ccc(OCC(=O)NNC(=S)NC(=O)C2CCCCC2)c(C)c1	-8.3	2.2	5.6	-1.3	-13.7	20.2*
CCCSc1nnc(NC(=O)Nc2ccc(F)cc2)s1	24.1*	16.4	3.4	-6.1	-3.3	1.0
OCC1(Cc2ccc(Cl)cc2)CCN(Cc2ccccc2F)CC1	-0.3	9.3	2.0	-10.8	-0.9	-8.1
Cc1cc(C)c2c(CN3CCN(Cc4ccccc4)CC3)cc(=O)oc2c1	-1.5	28.4	17.3*	-20.3	-4.2	-0.8
COc1cc(C2C3=C(COC3=O)Oc3cc4c(cc32)OCO4)ccc1OC(C)=O (centres undefined)	-14.2	-3.6	0.6	1.0	15.1	-5.4
C[C@H](NC(=O)c1ccco1)C(=O)NCCc1ccc(S(N)(=O)=O)cc1	-16.3	-22.8	2.0	5.7	10.9	-1.5
Cc1ccc(C(c2sc3nc(C)nn3c2O)N2CCN(CCO)CC2)cc1 (centres undefined)	-2.0	-8.2	0.9	6.2	11.9	-4.2
Cc1cc(C)c(NC(=O)CSc2nnc(CNC(=O)c3c(F)cccc3Cl)o2)c(C)c1	-12.5	-8.4	2.6	2.8	21.3	-3.6
COc1ccc(NC2CCCN(C(=O)CCCn3cncn3)C2)cc1 (centres undefined)	10.9	2.4	17.6*	2.2	3.5	-1.5
Cc1ccc(Nc2ccc(-n3ccnc3)nn2)cc1C	-6.6	-9.1	-0.1	2.4	3.2	-4.5
C=C1C(=O)[C@]23C[C@H]1CC[C@H]2[C@]1(C)[C@@H](O)CC[C@@](C)(C(=O)O)[C@H]1C[C@@H]3O	28.7*	-0.1	0.4	2.5	-7.1	-2.7
CCN(CC)C(=O)C1=C(C)N(CCCN2CCCC2=O)C(=O)C(CC(=O)NCCN2CCOCC2)C1 (centres undefined)	1.8	1.9	-0.1	0.4	-8.0	-3.2
CCc1ccccc1NC(=O)C(Cc1ccccc1)c1nn[nH]n1 (centres undefined)	-2.3	-3.5	2.2	-0.4	14.3	0.4
Cc1ccc(-c2cc(-c3ccccc3)[nH]c(=S)c2C#N)cc1	0.4	-5.8	0.4	5.4	8.4	-2.1
COc1ccccc1N(CC(=O)Nc1cc(S(=O)(=O)N(C)C)ccc1C)S(=O)(=O)c1cccs1	-12.1	-6.2	0.5	-6.5	9.7	-2.9
CCN1C/C(=C/c2ccc(OC)c(O)c2)C(=O)/C(=C/c2ccc(OC)c(O)c2)C1	-7.6	13.8	0.2	-1.4	-6.0	0.2
COc1cc(CN2C[C@@H](CO)O[C@@H](n3cnc4c(NCCN(C)C)ncnc43)C2)cc(OC)c1OC	5.0	-13.2	0.0	6.3	11.2	-3.3
CC(C)(C)c1ccc(OCCC(=O)OCC(=O)Nc2ccc(N3CCOCC3)cc2)cc1	-1.4	-5.7	4.1	5.1	-0.4	-2.6
O=C1CCCN2N=C(SCC(=O)Nc3cccc(Cl)c3)SC2=N1	1.0	9.2	16.1*	-8.1	-1.1	-0.1
SMILES	CHO-K1 Ca antag	M1 antag	M1 ag parental	CHRM1 PAM	M1 PAM parental	CHRM1 agonist
O=S(=O)(Nc1nc2ccccc2[nH]1)c1ccc(Cl)cc1	5.5	70.0*	0.2	-25.7	11.3	2.2
CCN(CC)c1ccc(/C=C(/C#N)c2nc3ccc(C)cc3[nH]2)c(OC(C)C)c1	49.8*	52.3*	39.3*	-25.2	-13.8	30.5*
NC(=O)NC(=O)COC(=O)CC12CC3CC(CC(C3)C1)C2	-11.5	-10.9	0.5	18.2	13.8	3.6
COc1ccc(-[n+]2c(C)cc(/C=C3\Sc4ccccc4N3C)cc2C)cc1	40.3*	80.8*	20.7*	-26.5	-10.1	12.0
COc1ccc(C(=O)N/C(=C\c2ccco2)C(=O)NCCN2CCOCC2)cc1	10.0	-4.1	-0.3	6.7	5.9	-1.6
CN1CC(=O)N(CC(=O)Nc2ccc3c(c2)CCC3)C1=O	-5.2	3.2	4.0	5.0	21.3	-2.7
COc1ccc(NC(=O)CN(C)C(=O)c2ccc(NS(=O)(=O)c3cccc([N+](=O)[O-])c3)cc2)cc1	33.4*	-14.7	-0.3	8.1	-29.4	-3.7
COc1cc(/C=C2\SC(=S)N(Nc3ccccc3)C2=O)ccc1O	23.7*	23.6	27.2*	-10.7	8.4	22.6*
COc1cc([N+](=O)[O-])ccc1N=Nc1c(N)[nH]n(-c2ccccc2)c1=O	1.4	-10.2	17.0*	13.6	21.9	-8.5
CS(=O)(=O)N(Cc1ccc(Cl)cc1)c1ccc(C(=O)N/N=C/c2cc3ccccc3nc2Cl)cc1	-12.2	-11.7	0.6	6.5	20.1	-8.2
COc1ccccc1CCNC(=O)C(=O)c1cn(CC(=O)N2CCCC2)c2ccccc12	-11.3	-6.3	2.1	11.8	20.9	-4.6
C[C@@H]1CN(C2CCN(Cc3nc(C(c4ccccc4)c4ccccc4)no3)CC2)C[C@H](C)O1	-3.1	0.5	-0.2	-20.6	11.4	-12.9
Cc1cc(S(=O)(=O)n2ccnc2)c(Cl)cc1Cl	-1.9	-1.1	0.8	12.4	21.2	-6.8
CC[C@@H](C(=O)[C@@H](C)[C@@H](O)[C@H](C)CCc1ccc(C)c(O)c1C(=O)O)[C@H]1O[C@](CC)([C@H]2CC[C@](O)(CC)[C@H](C)O2)C[C@@H]1C	9.7	-5.6	26.3*	-19.0	-0.8	60.5*
Cc1cc(C)n(-c2nc(NC(C)(C)C)nc(NC(C)(C)C)n2)n1	21.9	11.8	0.2	-7.1	-9.6	-4.4
CC1=C(C#N)C(C(F)(F)F)(C(F)(F)F)N=C(c2ccco2)N1	-1.2	13.6	15.8*	-11.6	12.7	4.7
CCOC(=O)C1(Cc2ccccc2)CCCN(Cc2ccncc2)C1 (centres undefined)	-13.0	-3.2	0.8	2.8	9.6	-3.6
Cc1cccc(OCC(=O)N(Cc2ccccc2)c2c(N)n(Cc3ccccc3)c(=O)[nH]c2=O)c1	-15.7	-15.7	0.2	22.8*	3.6	8.0
CCC(C)N1CCCC1C(=O)Nc1c(C)cc(C)cc1C (centres undefined)	25.5*	17.3	-0.7	-6.5	-9.5	-5.4
